Most compounds without a hit are left out; they make up all but 4.2% or so of the library.
tim10-1 inh – tim10-1 yeast growth inhibition. S. cerevisiae tim10-1 ts strain growth, BacTiter-Glo, 24 h. inhibition, % at 20 µM. 330,000 compounds, 2.2% hits. AID 463190;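 active means inhibition of at least 40%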;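 further: mutant grown at 25 °C; 0% = DMSO wells with yeast and 100% = wells holding no yeast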
NALP1 yeast inh – inhibitors of NALP1 inflammasome in yeast; S. cerevisiae NALP1/ASC/caspase-1 growth, X-gal OD620, 72 h; inhibition, % at 10 µM; 280,000 compounds, 0.61% hits; in the data active means inhibition mostly above about 24%, no sharp cut-off; inactive means mostly below about 32%
NLRP3 yeast inh – blocks the NALP3 inflammasome reconstituted in yeast; inhibition, % at 10 µM; Yeast reconstituted NLRP3/ASC/caspase-1, beta-gal luminescence, 24 h; 330,000 compounds, 0.39% hits;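 active means inhibition of 50% or more; inactive means inhibition below 50%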;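 further: plate controls were induced DMSO wells for no effect and uninduced yeast grown without galactose for full effect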
PfHsp90 yeast 2 – growth inhibition of yeast expressing Plasmodium Hsp90; 310,000 compounds, 0.32% hits; AID 504621; inhibition, % at 9.4 µM; S. cerevisiae expressing PfHsp90, BacTiter-Glo ATP, 48 h; yeast lacking PDR1 and PDR3 efflux regulators;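 active means every replicate shows inhibition above about 80%, whatever the replicate mean, limit read from the data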;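 further: 0% = DMSO neutral controls and 100% = 20 µM radicicol positive controls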
TIM10 inh – TIM10 yeast growth inhibition; S. cerevisiae TIM10 strain growth, BacTiter-Glo luminescence, 24 h; inhibition, % at 10 µM; 330,000 compounds, 1.4% hits; AID 463195;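 active means inhibition of 40% or more at the single tested concentration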;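 further: wild-type TIM10 isogenic control strain grown at permissive 25 °C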
tim23-1 inh – growth inhibitors of tim23-1 mutant yeast | 330,000 compounds, 1.3% hits | S. cerevisiae tim23-1 growth, BacTiter-Glo luminescence, 24 h | inhibition, % at 20 µM;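 active means growth inhibition of the mutant yeast at or above 50%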;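 further: temperature-sensitive mutant grown at 25 °C; plate controls were DMSO-treated mutant yeast for no effect and medium wells lacking yeast for full effect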
NALP3 confirm – confirmation of NALP3 inhibitors in yeast; shares compounds with NLRP3 yeast inh; yeast expressing human NALP3, luminescence; inhibition, % at 10 µM; 1,300 compounds, 81% hits; AID 435006; in the data active means inhibition above about 48%
Casp1 ASC ctr – counter-screen for NALP3 inhibitors: yeast caspase-1-ASC. inhibition, % at 10 µM. AID 488784. shares compounds with NLRP3 yeast inh. 1,000 compounds, 66% hits. yeast expressing Caspase-1-ASC, luminescence counter screen
NALP3 yeast rt – confirmation retest of NALP3 inhibitors in yeast; shares compounds with NLRP3 yeast inh; yeast expressing human NALP3, luminescence read-out; inhibition, % at 10 µM; 1,000 compounds, 53% hits
An asterisk follows results filed as active; . = not tested or not shown. Unless noted, no stated cut-off is given here; in the data, active means inhibition above about 50%; inactive means the rest.

SMILES	tim10-1 inh	NALP1 yeast inh	NLRP3 yeast inh	PfHsp90 yeast 2	TIM10 inh	tim23-1 inh	NALP3 confirm	Casp1 ASC ctr	NALP3 yeast rt
CCCN(Cc1nnc(-c2cccs2)o1)C(=O)CN1C(=O)NC2(CCCCC2C)C1=O (stereo not given)	4	.	7	-9	-3	-1	.	.	.
O=C(CNC(=O)c1ccc(Br)o1)NCC1COc2ccccc2O1 (stereo not given)	14	.	-2	-2	4	15	.	.	.
CC(C)c1c(C(=O)N/N=C/c2cccc(OCc3ccc(F)cc3)c2)nnn1-c1nonc1N	36	16	14	13	7	21	.	.	.
CCOC(=O)c1cnn(-c2cccc(Cl)c2)c1N	-11	18	56*	-4	-14	-9	73*	53*	32
O=S(=O)(c1ccc(Cl)cc1)c1snnc1-c1ccccc1	13	14	61*	49	-6	31	72*	74*	66*
CC(CCc1ccccc1)NC(=S)NC(=O)c1ccco1 (stereo not given)	8	18	29	-5	20	44	.	.	.
Cc1ccc(S(=O)(=O)N(C)CC(=O)NNC(=O)CCS(=O)(=O)c2ccccc2)cc1	-9	.	9	-26	-3	-5	.	.	.
COc1ccccc1N1CCN(c2nccc(C)n2)CC1	12	9	51*	17	-4	26	63*	52*	40
Cc1ccccc1CN1CCSc2sccc2C1=O	1	11	58*	55	16	14	37	37	38
NCCc1nnc(SCc2ccc(F)cc2)o1	-13	7	59*	0	-13	9	74*	58*	61*
Cc1ccc(S(=O)(=O)N(C)C)cc1NC(=S)N1CCCCC1CO (stereo not given)	32	2	2	-19	9	23	.	.	.
CC1CCc2c(C(=O)Nc3ccc(N4CCOCC4)cc3)csc2C1 (stereo not given)	18	27*	69*	14	11	11	53*	64*	52*
Cc1ccc(OCC(=O)N2CCCCC2C)c([N+](=O)[O-])n1 (stereo not given)	2	.	10	-4	1	12	.	.	.
O=C(COc1ccc(Cl)cc1)Nc1cccc(-c2ccc(N3CCOCC3)nn2)c1	-12	.	61*	20	-1	-5	75*	49	46
COc1ccc(C(=O)NNC(=S)NC(=O)c2ccc(F)cc2)cc1Br	4	.	62*	.	32	30	71*	60*	60*
COC(=O)CCN(C(=O)c1cccc([N+](=O)[O-])c1)c1ccccn1	-3	-1	9	13	-1	-3	.	.	.
Cc1nn(C(C)C(=O)NC2CCCCC2)c(=O)c2nn(-c3ccccc3)c(C)c12 (stereo not given)	26	-7	5	-18	-2	9	.	.	.
Cc1ccsc1C(=O)N/N=C/c1ccc2c(c1)OCO2	-8	18	10	2	21	34	.	.	.
CC(C)NC(=O)N(C)C[C@H]1Oc2ccc(NC(=O)C3CC3)cc2C(=O)N([C@H](C)CO)C[C@@H]1C	8	.	36	-7	1	1	.	.	.
C=CCn1c(SCC(=O)Nc2cc(C)c(Cl)cc2OC)nnc1-c1ccco1	31	2	19	-3	8	36	.	.	.
N#CNC(=Nc1ccc(Cl)cc1)Oc1ccccc1	26	.	16	-3	27	19	.	.	.
Cc1ccccc1C(=O)O/N=C/c1c(N2CCOCC2)n(C)c2ccccc12	-1	-3	66*	7	18	35	83*	92*	79*
Cc1ccc(Nc2cc(C)nc3ccc(C)cc23)cc1	7	26	12	-1	-4	11	.	.	.
Cn1c(=NC(=O)COc2ccccc2)sc2ccccc21	-24	0	60*	-5	-7	8	47	.	.
Cc1ccc(C(=O)Oc2oc(-c3ccccc3)nc2C=Nc2ccc(N(C)C)cc2)cc1	26	-2	18	4	3	19	.	.	.
Cc1nn(Cc2ccc(Cl)cc2Cl)c(C)c1NC(=O)c1ccc(COc2cc(Cl)ccc2Cl)o1	20	-11	15	-18	17	-16	.	.	.
CCCCCCN[C@H]1CCC2C3CC=C4C[C@@H](O)CC[C@]4(C)C3CC[C@@]21C (stereo not given in full)	19	.	62*	-40	-37	18	66*	.	.
COc1ccc(Oc2nnnn2-c2ccccc2)cc1	20	7	10	.	16	9	.	.	.
